Source: PubChem (National Center for Advancing Translational Sciences (NCATS))
D2 antagonist: HTS Assay for Allosteric Antagonists of the Human D2 Dopamine Receptor: Primary Screen for Antagonists. HEK293 TREx D2 cells, calcium flux, dopamine EC80. inhibition, % at 10 µM. 340,000 tested, 2% active. AID 485344, 2010; in the data active = inhibition above about 30%; inactive = below that, where a call was filed; also: 0% is about no effect
Target sequence (P14416 whole entry, looked up): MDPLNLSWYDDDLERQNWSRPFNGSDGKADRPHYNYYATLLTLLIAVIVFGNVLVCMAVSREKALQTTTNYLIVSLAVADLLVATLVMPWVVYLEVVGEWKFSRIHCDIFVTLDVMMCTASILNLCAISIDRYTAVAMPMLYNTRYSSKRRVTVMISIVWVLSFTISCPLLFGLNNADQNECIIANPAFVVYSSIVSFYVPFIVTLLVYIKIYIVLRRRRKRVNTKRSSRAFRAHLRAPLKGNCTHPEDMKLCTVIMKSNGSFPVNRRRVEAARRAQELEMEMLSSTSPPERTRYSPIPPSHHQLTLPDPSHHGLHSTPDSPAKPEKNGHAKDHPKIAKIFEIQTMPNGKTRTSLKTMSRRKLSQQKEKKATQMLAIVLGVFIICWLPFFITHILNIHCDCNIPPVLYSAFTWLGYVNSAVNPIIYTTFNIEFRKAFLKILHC
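Antagonism is scored as inhibition of an EC80 dopamine-evoked calcium signal in a force-coupled, tetracycline-inducible HEK293 T-REx D2 line, with compound present 180 s before agonist.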
D2 ag-1: Beta-Arrestin HTS for Positive Allosteric Modulators of the Human D2 Dopamine Receptor: Agonists; D(2) dopamine receptor (Homo sapiens), P14416; DiscoveRx PathHunter D2 beta-arrestin, luminescence, 90 min; 100% = 57 uM dopamine signal; activation, % (concentration not given with the values); 360,000 tested, 0.084% active; AID 624465, 2012; in the data active = activation above about 40%; inconclusive = between about 15% and that limit
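DiscoveRx PathHunter D2 beta-arrestin cells (2,100/well) attached overnight, then compound-stimulated 90 min at 37 C in HBSS/10 mM HEPES/0.1% Tween-20 buffer; beta-galactosidase complementation read by luminescence after 1 h at ambient temperature. Dopamine 57 uM final (EC100) as control.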
D2 ag-2: HTS Assay for Allosteric Agonists of the Human D2 Dopamine Receptor: Primary Screen for Agonists | D(2) dopamine receptor (Homo sapiens), P14416 | AID 485358, 2010 | 340,000 tested, 0.53% active | HEK293 T-REx D2 cells, calcium flux agonist mode | activation, % at 2 µM;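 active = activation over 3 SD above normal in the single-dose calcium agonist read, cut at about 30% in these data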; also: 0% is about no effect
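Tetracycline-induced HEK293 T-REx cells with force-coupled D2 receptor, plated overnight at 30 C, loaded with no-wash calcium dye. After a 10 s baseline, compound was pin-added and calcium flux read kinetically for 180 s; calcium rises flagged agonists.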
D2 PAM-1: Beta-Arrestin HTS for Positive Allosteric Modulators of the Human D2 Dopamine Receptor: Potentiators; D(2) dopamine receptor (Homo sapiens), P14416; DiscoveRx D2 beta-arrestin cells, luminescence, 90 min; 100% = 57 uM dopamine signal; potentiation, % (test concentration not listed); 360,000 tested, 0.23% active; in the data active = potentiation above about 50%; inconclusive = mostly about 30% to 49%
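PathHunter D2 cells, attached overnight at 37 deg C, received compound in DMSO plus dopamine at EC20 (50 nM final) for 90 min at 37 deg C. Beta-arrestin recruitment was read as luminescence after 1 h with detection reagent at ambient temperature.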
D2 PAM-2: HTS Assay for Positive Allosteric Modulators of the Human D2 Dopamine Receptor: Primary Screen for Potentiators. 340,000 tested, 0.34% active. HEK293 T-REx D2, calcium flux, EC20 dopamine potentiation. potentiation, % at 10 µM;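 active = potentiation over 3 SD above the plate norm, cut at about 30% in these data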; also: 0% is about no effect
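Tetracycline-induced Hek293 Trex D2 cells, force-coupled to calcium, loaded with no-wash calcium dye. Compound added with 180 s kinetic read for agonism, then EC20 dopamine and a further 180 s read for potentiation.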
* hit, by the source's call; ? = inconclusive; nt = not tested or not shown. Compounds with a hit are over-represented: about 2.4% of the library has one in this group of screens.

SMILES | D2 antagonist | D2 ag-1 | D2 ag-2 | D2 PAM-1 | D2 PAM-2
CSc1nnc2c3c4c(sc3nc(-n3nc(C)cc3C)n12)COC(C)(C)C4 | 48.4* | -0.2 | 0.2 | 1.1 | 19.2
CCOc1ccc(-n2c(=O)c3sc4ccccc4c3n(Cc3cccc(C)c3)c2=O)cc1 | nt | nt | -1.1 | nt | 2.4
O=c1[nH]nc(C(F)(F)F)c2nnn(Cc3ccccc3Cl)c12 | -1.4 | 5.3 | 0.4 | 0.7 | -1.5
COc1ccccc1-c1nc2c(c(SCC(=O)Nc3ccc(C)c(C)c3)n1)Cc1c(CO)cnc(C)c1O2 | nt | nt | 0.7 | nt | -4.8
O=C(CN1CCc2ccccc2C1)Nc1ccccc1N1CCCCCC1 | -39.8 | -1.4 | -0.6 | -22.0 | 3.3
S=C(Nc1ccc2c(c1)OCO2)NC1CCN(Cc2ccccc2)CC1 | 58.9* | -2.9 | 0.4 | -17.4 | -25.7
COc1ccc(-c2noc(-c3ccccc3C(=O)NCc3ccco3)n2)cc1OC | -4.8 | -2.0 | -0.2 | -12.7 | 32.2*
Cc1cc(NC(=O)C2CCCN2C(=O)Nc2c(C)cccc2C)ccc1-n1cnnn1 (stereo unspecified) | 15.4 | -2.3 | -0.1 | -13.3 | 14.1
CCc1ccc(S(=O)(=O)c2nnn3c2nc(N2CCOCC2)c2sccc23)cc1 | nt | nt | -0.6 | nt | 0.0
COC(CNC(=O)c1cccc2c1C(=O)N(Cc1cccnc1)C2)OC | -4.2 | -4.8 | -1.6 | -23.9 | 0.1
Cc1ccc2oc(=O)c3cc(C(=O)NCCCN4CCCC(C)C4)sc3c2c1 (stereo unspecified) | 42.8* | -1.5 | -0.2 | -32.0 | -17.9
CC(=O)Nc1ccc(OCC(O)CN2CCN(c3cc(Cl)ccc3C)CC2)cc1 (stereo unspecified) | 92.6* | -2.6 | 19.4 | -20.6 | -24.6
CN(C)c1ccc(/C=C(\C#N)C(=O)c2ccccc2)cc1 | -71.4 | 0.4 | 162.8* | -5.2 | -7.7
CCCN(CCC)CCCNC(=O)c1ccc2c(c1)N(CC)C(=O)c1ccccc1S2=O (stereo unspecified) | 106.9* | -1.0 | 0.1 | -6.0 | -22.2
Cc1sc2ncnc(OCC(=O)N3CC(=O)Nc4ccccc43)c2c1C | -1.2 | -1.6 | -0.7 | -8.3 | 31.5*
Cc1ccc(S(=O)(=O)CCN2CCN(c3ccccn3)CC2)cc1 | -0.7 | 1.0 | 6.2 | -12.4 | -6.3
CCOC(=O)CN1CC23C=CC(O2)C(C(=O)NC2CCCCC2)C3C1=O (stereo unspecified) | -7.5 | -3.6 | 0.2 | 2.3 | 3.6
CCC(=O)N1CCc2cc(S(=O)(=O)CCC(=O)NCCc3ccc(OC)c(OC)c3)ccc21 | 36.6* | -0.4 | -0.1 | -13.4 | 2.4
COc1cc(/C=C2\SC(=N)N(c3ccc(F)cc3)C2=O)ccc1O | 55.8* | 0.8 | 1.8 | -19.5 | -23.2
Cc1ccc(CNC(=O)c2cc(-c3ccccc3C)nn2CC2CC(c3cccnc3)=NO2)cc1 (stereo unspecified) | nt | 3.6 | nt | -99.8 | nt
COc1ccccc1C1C=C(c2ccc(Cl)cc2)Nc2nc(-c3ccc(Cl)cc3)nn21 (stereo unspecified) | nt | nt | 4.9 | nt | -3.7
COC(=O)c1ccc2c(c1O)C(=O)c1ccccc1C2=O | 9.5 | 14.3 | 1.5 | 107.1* | -0.5
Cc1ccc(SCCC(=O)NCc2ccco2)cc1 | -32.8 | -2.9 | -0.4 | -10.2 | 35.0*
CCOC(=O)CC1C(=O)NCCN1C(=O)c1ccc(C)cc1 (stereo unspecified) | 8.2 | -3.1 | 0.0 | 25.7 | -1.7
CCCCn1c(N)c(N(CCOC)C(=O)c2ccc(C)c(S(=O)(=O)N3CCCCC3)c2)c(=O)[nH]c1=O | nt | -3.4 | nt | 7.3 | -0.9
SMILES | D2 antagonist | D2 ag-1 | D2 ag-2 | D2 PAM-1 | D2 PAM-2
COc1cccc(-c2nc3c(C#N)c[nH]n3c2NC2CCCC2)c1OC | nt | nt | 2.7 | nt | -1.6
CC(C)N(Cc1ccccc1)C(=O)CC(=O)N(Cc1ccccc1)C(C)C | 1.2 | -1.8 | -0.1 | -11.5 | 35.1*
Cc1cn([C@H]2C[C@H](O)[C@@H](CNC(=O)c3ccccn3)O2)c(=O)[nH]c1=O | nt | -1.7 | nt | nt | nt
Cn1c(=O)c2sccc2n2c(CCC(=O)NCc3ccccc3)nnc12 | nt | nt | 0.6 | nt | -0.9
CCOC(=O)c1cccc(NC(=O)CC2C(=O)N(c3ccc(Cl)cc3)C(=O)N2C2CCCC2)c1 (stereo unspecified) | nt | nt | 1.5 | nt | -1.3
Cc1cc2c(cc1S(=O)(=O)Nc1cccc(F)c1)n(C)c(=O)c(=O)n2C | -4.6 | -1.3 | -0.5 | 2.2 | 3.0
COc1ccc(OC)c(N2CC(O)(c3cccs3)[N+]3=C2SCCC3)c1 (stereo unspecified) | 40.0* | -4.1 | 3.8 | -48.1 | -25.0
CSc1nc(C)cc(/C=C\c2ccccc2)c1C#N | -8.1 | -4.5 | -0.7 | -14.5 | 41.4*
Cc1ccc(NC(=O)Cc2nnc(SCC(=O)NC3CCCC3)n2C)cc1C | 31.4* | -4.7 | -1.4 | -6.1 | 19.0
Cc1c(NC(=O)C(C)(C)Oc2ccc(Cl)cc2)cccc1-c1nc2ncccc2o1 | nt | nt | 0.6 | nt | -2.3
Cc1c(Cl)cccc1NC(=S)N1CCN(Cc2ccccc2)CC1 | -0.2 | -1.7 | -0.3 | -20.9 | 7.5
Clc1ccc(OCCCN2CCc3ccccc3C2)c(Br)c1 | 63.9* | -3.3 | -0.7 | -68.1 | -23.8
CN1CCN(CCC(=O)N2c3ccccc3Sc3ccc(C(F)(F)F)cc32)CC1 | -17.4 | -1.2 | 0.1 | -24.9 | -18.0
COC(=O)c1cc2c(ccn2-c2ccc(F)cc2)n1CC(C)C | 14.6 | -2.8 | -0.2 | -5.3 | 12.3
NC(=O)CN1CCN(c2ccccc2F)CC1 | 25.7 | 0.2 | 1.1 | -20.6 | -8.1
CN(C)c1ccc(CNC(=O)C2CCN(S(=O)(=O)c3ccc4c(ccn4C)c3)CC2)cc1 | nt | nt | -0.1 | nt | 11.3
CCn1c(=O)c(C(C)=O)nc2ccccc21 | 32.8* | -3.7 | -0.1 | -8.1 | -1.7
CCCn1nnnc1NCc1ccc(SC)cc1 | 36.9* | -1.0 | -1.4 | -1.0 | 5.6
Cc1nc2ccccc2c2oc(C(=O)N3CC(C)CC(C)C3)cc12 (stereo unspecified) | 3.7 | -0.4 | -0.7 | -2.6 | 31.0*
O=C(c1cc(-c2ccccc2)nc2ccccc12)N1CCCC1 | -10.8 | -3.7 | -1.4 | -2.9 | -3.8
O=C(Nc1ccc(F)cc1F)c1noc2c1CCc1ccccc1-2 | nt | nt | -0.1 | nt | 13.8
O=C1CSC(=S)N1/N=C/c1cc(Br)c(O)c(Br)c1 | -40.6 | -6.0 | 84.6* | 1.4 | -18.5
CS(=O)(=O)N1CCN(c2ccc(NC(=S)NC(=O)c3ccccc3[N+](=O)[O-])cc2)CC1 | 32.9* | 3.0 | -0.3 | -13.2 | -14.4
